GPT2 inh = Primary qHTS assay for inhibitors of Glutamate pyruvate transaminase 2 (GPT2); Alanine aminotransferase 2 (Homo sapiens), Q8TD30; Recombinant GPT2, coupled pyruvate oxidase/HRP Amplex Red fluorescence; Potency, µM (series often up to 57.7 µM), without a hit: at the highest dose activity change, negative = inhibition, usual class: inhibitors; 0.25% of 100,000 active; AID 1671188, 2021; note: nearly all actives have a fitted effect of over 60% in size
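GPT2 10ng/uL, a-KG 250uM, L-Ala 2mM, HEPES pH7.5 + 0.0001% Tween; 30 min RT. Then Amplex mix (PO/HRP/ThPP), 30 min RT dark, fluorescence. AOA 50uM used as positive control.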
FLuc inh = Firefly luciferase inhibition profiling of diverse chemical library using quantitative high-throughput screening. purified P. pyralis luciferase, luminescence, biochemical. 2.5% of 76,000 active. Potency, µM (top dose mostly 115 µM), most hits filed as inhibitors; note: nearly all actives have a fitted effect of over 65% in size
Target sequence (P08659 whole entry, looked up): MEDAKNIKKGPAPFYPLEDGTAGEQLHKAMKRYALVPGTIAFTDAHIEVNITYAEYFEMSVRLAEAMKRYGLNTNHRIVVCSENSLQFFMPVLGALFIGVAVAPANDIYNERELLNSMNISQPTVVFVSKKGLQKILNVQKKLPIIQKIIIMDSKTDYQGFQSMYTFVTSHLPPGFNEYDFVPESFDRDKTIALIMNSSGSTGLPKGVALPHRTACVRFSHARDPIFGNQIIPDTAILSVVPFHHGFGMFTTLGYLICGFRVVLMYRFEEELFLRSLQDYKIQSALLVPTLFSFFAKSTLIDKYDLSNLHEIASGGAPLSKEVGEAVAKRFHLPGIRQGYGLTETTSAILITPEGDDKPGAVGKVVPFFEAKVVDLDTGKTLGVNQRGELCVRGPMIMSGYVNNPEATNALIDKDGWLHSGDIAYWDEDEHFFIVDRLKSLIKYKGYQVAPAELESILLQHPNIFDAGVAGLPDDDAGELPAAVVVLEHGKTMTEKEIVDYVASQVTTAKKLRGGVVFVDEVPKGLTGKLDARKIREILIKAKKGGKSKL
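FLuc 10nM, D-luciferin 10uM, ATP 10uM, Mg acetate 10mM, Tris acetate pH 7.5, Tween/BSA; cpd qHTS; enzyme added last; CCD luminescence.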
HEK293 tox = Cytotoxic Profiling in HEK 293 Cell Line of Diverse Libraries Using Quantitative High-Throughput Screening; HEK 293 viability, ATP luminescence (CellTiter-Glo), 48-72 h; Potency, µM (doses to about 115 µM), for inactives: at the top dose activity change, negative = cytotoxicity, most hits filed as inhibitors; 6.6% of 94,000 active; AID 1345083, 2018; note: nearly all actives have a fitted effect of over 60% in size
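250 HEK 293 cells/well; compound by pintool; incubated 48 or 72 hr at 37 degree Celsius; CellTiter-Glo added, 10 min RT, luminescence imaged.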
hNpr1 antagonist = Natriuretic polypeptide receptor (hNpr1) antagonism - Primary qHTS. Atrial natriuretic peptide receptor 1 (Homo sapiens), P16066. HEK293 hNpr1 GloSensor cGMP, ANP-stimulated luminescence. Potency, µM (series often up to 46.3 µM), for the others: at the top dose activity change, negative = inhibition, most hits filed as inhibitors. 1.6% of 76,000 active. AID 1347048, 2019; calls by dose curve; note: nearly all actives have a fitted effect of over 60% in size
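Compound pre-incubated 30 min at room temperature on GloSensor-loaded HEK293 cells stably carrying hNpr1 and the pGS-40F cGMP biosensor. Stimulation uses hNppA at 0.1 nM final; luminescence is taken at baseline and 20 min post-agonist.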
NIH3T3 tox = Cytotoxic Profiling in NIH 3T3 Cell Line of Diverse Libraries Using Quantitative High-Throughput Screening; NIH 3T3 viability, CellTiter-Glo ATP luminescence, 48-72 h; Potency, µM (series often up to 96.7 µM), inactives show at the top dose activity change, negative = cytotoxicity, actives largely listed as inhibitors; 4.3% of 94,000 active; AID 1345082, 2018; note: nearly all actives have a fitted effect of over 55% in size
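Mouse fibroblast NIH 3T3 cells, 400 per well, received compound via pintool and were incubated for 48 or 72 hr prior to CellTiter-Glo ATP luminescence measurement.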
Numbers without * were called inactive; [ ] = remark or other dose. Shown are actives, neighbours in structure and some others; about 10% of the full set was active somewhere. Unless noted, calls come from the whole dose curve; as a rule, active = well fitted curve in the direction sought with a large enough effect; inconclusive = small, poorly fitted or top-dose-only effect, or another doubt; inactive = no such curve, though single readings can be large; an effect the other way counts as inactive or inconclusive. % is set by controls: 0 for no effect and ±100 for the full control effect; potency is the fitted concentration of half-maximal effect.

What do the screens show for `COc1ccc(C(=O)NC2CCCN(c3cc(-c4ccc(Cl)cc4)[nH]n3)C2)cc1` (stereo not given)?
GPT2 inh: -7.5%; FLuc inh: inconclusive; HEK293 tox: inconclusive; hNpr1 antagonist: -25.0%; NIH3T3 tox: 35.5µM*

How did O=C(c1ccc(F)cc1)N1CCC(C(=O)N2CCC(c3nc4ncccc4[nH]3)CC2)CC1 do in these assays?
GPT2 inh: 4.8%; HEK293 tox: -17.2%; NIH3T3 tox: -14.2%

How did O=C(c1cccc(F)c1)N1CCCC(n2cc(-c3nc(-c4ccccc4)no3)nn2)C1 (stereo not given) do in these assays?
GPT2 inh: -12.8%; FLuc inh: inconclusive; HEK293 tox: inconclusive; hNpr1 antagonist: inconclusive; NIH3T3 tox: inconclusive

How did CCc1ccccc1CN1CCC2(Cc3ccccc3CNC2=O)C1 (stereo not given) do in these assays?
GPT2 inh: inactive; HEK293 tox: 79.4µM*; NIH3T3 tox: inconclusive

What do the screens show for `O=C(NC1CCCCC1)C1CCCCN1Cc1ccc(-c2ccsc2)cc1` (stereo not given)?
GPT2 inh: -12.2%; HEK293 tox: 39.8µM*; NIH3T3 tox: -50.6%

Results for O=C1NCCCc2[nH]c(-c3cnn(-c4cccc(F)c4)c3)nc21 ?
GPT2 inh: inactive; FLuc inh: 22.4µM*; HEK293 tox: inconclusive; hNpr1 antagonist: -20.7%; NIH3T3 tox: -23.5%

How did COCCNC(=O)c1cc(-c2ccc([S+](C)(=O)[O-])cc2)c2cccn2n1 do in these assays?
GPT2 inh: inactive; HEK293 tox: inconclusive; NIH3T3 tox: inconclusive

Results for OCC1CCN(Cc2cc3cc4c(cc3nc2-c2ccc(Cl)cc2)OCO4)CC1 ?
GPT2 inh: inactive; FLuc inh: 31.6µM*; HEK293 tox: inconclusive; hNpr1 antagonist: -2.9%; NIH3T3 tox: inconclusive

What do the screens show for `O=C(N[C@H]1CCN2C(=O)c3cc(-c4ccc(F)cc4F)ccc3NC(=O)[C@@H]2C1)c1cccs1`?
GPT2 inh: 4.9%; FLuc inh: inactive; HEK293 tox: inconclusive; hNpr1 antagonist: 1.8%; NIH3T3 tox: inconclusive

Results for CCCCCN(CCC(=O)NCCC(C)C)C(=O)c1cc(C)oc1C ?
GPT2 inh: inconclusive; FLuc inh: inactive; HEK293 tox: 28.2µM*; hNpr1 antagonist: -23.0%; NIH3T3 tox: inconclusive

How did Cc1ccc(C)c(-c2cc3c(=O)n(CCNC(=O)c4ccccc4)ccn3n2)c1 do in these assays?
GPT2 inh: inactive; FLuc inh: inactive; HEK293 tox: inconclusive; hNpr1 antagonist: -12.7%; NIH3T3 tox: inconclusive

How did O=C(Nc1cccc(Cl)c1)C1=NO[C@@H]2CN(c3ccccn3)C[C@H]12 do in these assays?
GPT2 inh: -8.5%[88.5 µM]; FLuc inh: inactive; HEK293 tox: 100µM*; hNpr1 antagonist: -7.8%[70.6 µM]; NIH3T3 tox: inconclusive

What do the screens show for `N#Cc1cccc(CN2C[C@H](O)C[C@H]2c2nc(-c3ccc4c(c3)OCO4)no2)c1`?
GPT2 inh: inconclusive; FLuc inh: inconclusive; HEK293 tox: 100µM*; hNpr1 antagonist: -5.8%[70.6 µM]; NIH3T3 tox: inconclusive

How did CCc1nc2c(c(-c3ccc(O)cc3)n1)CN(C(=O)c1cccc(Cl)c1)CC2 do in these assays?
GPT2 inh: inactive; HEK293 tox: -10.2%; NIH3T3 tox: -27.7%

How did CC(C)(O)CCc1cccc(C(=O)NCc2ccccc2Cn2cccn2)c1 do in these assays?
GPT2 inh: -16.4%; FLuc inh: inactive; HEK293 tox: -23.2%; hNpr1 antagonist: -11.0%; NIH3T3 tox: 22.4µM*

What do the screens show for `CC(C)C(=O)N1CCC2(CC1)NCCc1c2[nH]c2ccccc12`?
GPT2 inh: inactive; FLuc inh: inactive; HEK293 tox: inconclusive; hNpr1 antagonist: 7.8%; NIH3T3 tox: -18.4%

How did Cc1nc2c(c(-c3ccc(O)cc3)n1)CN(Cc1ccc(C(F)(F)F)cc1)CC2 do in these assays?
GPT2 inh: inactive; FLuc inh: inactive; HEK293 tox: inconclusive; hNpr1 antagonist: -1.4%; NIH3T3 tox: -31.2%

High-throughput results: PubChem, National Center for Advancing Translational Sciences (NCATS)
